Assay [1] is described as follows: qHTS RealTime-Glo MT Cell Viability Assay in HEK293 cells - 0 hour (AID 1224880). Further: top concentration of the series differs between compounds; nearly all actives have a fitted effect of over 45% in size. The essentials:
(§1)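 Nonlytic bioluminescent viability monitoring. HEK293 at 600 cells/well with reagent; 5 h settle; compound transfer by pintool; plates held at 37 C and read at set time points.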
A general note: Quantitative high-throughput screening tests each substance at several concentrations.

Assay [2] is described as follows: A CellTox Green Cytotoxicity Assay to monitor cytotoxicity in HEK293 cells - 32 hour (AID 1224881). Further: nearly all actives have a fitted effect of over 40% in size. Further: potency means the concentration at half of the fitted maximal effect. The essentials:
(§2)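 Cytotoxicity was tracked continuously in HEK293 cells by a DNA-binding dye excluded from viable cells. Compounds were transferred in DMSO 5 h after seeding; fluorescence was recorded at intervals up to 40 h.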

Assay [3] in a line: A CellTox Green Cytotoxicity Assay to monitor cytotoxicity in HepG2 cells - 0 hour (AID 1224882). Further: nearly all actives have a fitted effect of over 35% in size. Further: potency means the concentration at half of the fitted maximal effect. The essentials: (§3)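 Real-time, homogeneous cytotoxicity readout: dead-cell DNA staining by CellTox Green in HepG2 monolayers, fluorescence measured at timed intervals up to 40 h of continuous compound exposure.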
Assay [4] in a line: A CellTox Green Cytotoxicity Assay to monitor cytotoxicity in HepG2 cells - 32 hour (AID 1224883). Further: nearly all actives have a fitted effect of over 50% in size. Further: potency means the concentration at half of the fitted maximal effect. The method in brief: as §3
Assay [5] is described as follows: A CellTox Green Cytotoxicity Assay to monitor cytotoxicity in HEK293 cells - 8 hour (AID 1224884). Further: nearly all actives have a fitted effect of over 35% in size. Further: potency means the concentration at half of the fitted maximal effect. The essentials:
as §2

Assay [6] in a line: qHTS RealTime-Glo MT Cell Viability Assay in HepG2 cells - 16 hour (AID 1224885). Further: nearly all actives have a fitted effect of over 50% in size. The method in brief: (§4)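 Viability was tracked continuously by NanoLuc luminescence from prosubstrate reduced by living HepG2 cells, at successive time points over 40 h of compound exposure. Cells with reagent were preincubated 5 h at 37 °C before compound addition.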
Assay [7] can be described thus: qHTS RealTime-Glo MT Cell Viability Assay in HEK293 cells - 24 hour (AID 1224886). Further: top concentration of the series differs between compounds; nearly all actives have a fitted effect of over 50% in size. The method in brief: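 Viability tracked continuously by luminescence as live cells reduce a prosubstrate for NanoLuc; HEK293 cells preincubated 5 h, compound-treated at 37 C, and read at 0, 8, 16, 24, 32 and 40 h.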
A short description of assay [8]: qHTS RealTime-Glo MT Cell Viability Assay in HEK293 cells - 8 hour (AID 1224887). Further: top concentration of the series differs between compounds; nearly all actives have a fitted effect of over 50% in size. The essentials: as §1
Assay [9] is described as follows: A CellTox Green Cytotoxicity Assay to monitor cytotoxicity in HEK293 cells - 16 hour (AID 1224888). Further: nearly all actives have a fitted effect of over 35% in size. Further: potency means the concentration at half of the fitted maximal effect. The method in brief: as §2
The nature of assay [10]: qHTS RealTime-Glo MT Cell Viability Assay in HepG2 cells - 0 hour (AID 1224889). Further: nearly all actives have a fitted effect of over 50% in size. The essentials: as §4
Assay [11] in a line: A CellTox Green Cytotoxicity Assay to monitor cytotoxicity in HepG2 cells - 8 hour (AID 1224890). Further: nearly all actives have a fitted effect of over 45% in size. Further: potency means the concentration at half of the fitted maximal effect. The method in brief:
as §3

The nature of assay [12]: qHTS assay to identify small molecule antagonists of the estrogen receptor alpha (ER-alpha) signaling pathway using the BG1 cell line in the presence of 0.1 nM 17-beta-estradiol - cell viability counter screen (AID 1259241). Further: nearly all actives have a fitted effect of over 40% in size. The method in brief: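 The cell line endogenously expresses full-length ER-alpha and carries four EREs driving luciferase. Cells are cultured 5 days hormone-free, treated 22 hr with compounds and 0.1 nM estradiol, then viability is read by fluorescence.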

Assay [13] can be described thus: qHTS assay to identify small molecule antagonists of the androgen receptor (AR) signaling pathway using the MDA cell line in the presence of 0.5 nM R1881 - cell viability counter screen (AID 1259242). Further: nearly all actives have a fitted effect of over 45% in size. The method in brief:
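Cytotoxicity toward MDA-kb2 cells is measured by CellTiter-Fluor live-cell protease fluorescence after 16 hr compound exposure at 37C in the presence of 0.5 nM R1881 stimulator.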

The target in assay [14] is Estrogen receptor (Homo sapiens) (UniProt P03372). The assay is described as follows: qHTS assay to identify small molecule antagonists of the estrogen receptor alpha (ER-alpha) signaling pathway using the BG1 cell line in the presence of 0.1 nM 17-beta-estradiol (AID 1259244). Further: nearly all actives have a fitted effect of over 50% in size. The method in brief: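 After 5 days in hormone-depleted medium (charcoal-stripped serum, no phenol red), VM7Luc4E2 cells were seeded, incubated 24 h, then co-treated with compound and 0.1 nM (final) estradiol for 22 h before luminescence detection.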
Chain of Estrogen receptor (Homo sapiens) (P03372 whole entry, looked up): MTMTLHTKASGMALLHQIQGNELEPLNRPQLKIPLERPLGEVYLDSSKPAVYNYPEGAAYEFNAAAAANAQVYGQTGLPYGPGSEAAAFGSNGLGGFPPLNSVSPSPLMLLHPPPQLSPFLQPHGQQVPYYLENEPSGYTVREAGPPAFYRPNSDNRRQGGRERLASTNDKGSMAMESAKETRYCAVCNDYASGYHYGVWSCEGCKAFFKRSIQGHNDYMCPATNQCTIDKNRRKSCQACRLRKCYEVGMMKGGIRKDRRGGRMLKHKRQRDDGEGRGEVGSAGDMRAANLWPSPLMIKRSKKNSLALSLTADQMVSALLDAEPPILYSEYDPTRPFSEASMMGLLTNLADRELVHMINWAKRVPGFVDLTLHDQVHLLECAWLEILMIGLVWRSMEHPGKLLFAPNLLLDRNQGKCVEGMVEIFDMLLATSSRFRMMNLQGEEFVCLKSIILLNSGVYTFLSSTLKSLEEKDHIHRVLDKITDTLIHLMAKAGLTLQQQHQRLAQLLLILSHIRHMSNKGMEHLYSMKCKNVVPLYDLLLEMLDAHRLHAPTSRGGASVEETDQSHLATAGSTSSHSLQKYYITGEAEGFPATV

Assay [15] in a line: qHTS assay to identify small molecule HDAC inhibitors (AID 1259364). Further: top concentration of the series differs between compounds; nearly all actives have a fitted effect of over 45% in size. The essentials:
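Homogeneous cell-based luminescent assay of endogenous class I/II HDAC activity; HCT-116 cells, 2 h compound exposure, 30 min HDAC-Glo development at RT.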

Assay [16] can be described thus: qHTS assay to identify small molecule HDAC inhibitors - cell viability counter screen (AID 1259365). The essentials:
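Viability readout: CellTiter-Glo luminescence. Wild-type HCT-116 cells, 2hr compound treatment following overnight attachment at 37 C.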

A short description of assay [17]: qHTS assay to identify small molecule agonists of the sonic hedgehog signaling (Shh) pathway - cell viability counter screen (AID 1259366). Further: nearly all actives have a fitted effect of over 50% in size. The method in brief:
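Viability measured fluorometrically (CellTiter-Fluor, 1hr, 37C) in 3T3 Gli1-Luc reporter cells after 23hr compound exposure within a 24hr incubation at 37C/5% CO2.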

In assay [18] the target is Androgen receptor (Homo sapiens) (UniProt P10275). The assay can be described thus: qHTS assay to identify small molecule antagonists of the androgen receptor (AR) signaling pathway using the MDA cell line in the presence of 0.5 nM R1881 (AID 1259243). Further: nearly all actives have a fitted effect of over 50% in size. The essentials: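 Steps: seed MDA-kb2 cells, incubate 5 hr at 37C; pin-transfer compounds in DMSO; add R1881 to 0.5 nM final; incubate 16 hr; add ONE-Glo, wait 30 min at room temperature; read luminescence.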
Chain of Androgen receptor (Homo sapiens) (P10275 whole entry, looked up): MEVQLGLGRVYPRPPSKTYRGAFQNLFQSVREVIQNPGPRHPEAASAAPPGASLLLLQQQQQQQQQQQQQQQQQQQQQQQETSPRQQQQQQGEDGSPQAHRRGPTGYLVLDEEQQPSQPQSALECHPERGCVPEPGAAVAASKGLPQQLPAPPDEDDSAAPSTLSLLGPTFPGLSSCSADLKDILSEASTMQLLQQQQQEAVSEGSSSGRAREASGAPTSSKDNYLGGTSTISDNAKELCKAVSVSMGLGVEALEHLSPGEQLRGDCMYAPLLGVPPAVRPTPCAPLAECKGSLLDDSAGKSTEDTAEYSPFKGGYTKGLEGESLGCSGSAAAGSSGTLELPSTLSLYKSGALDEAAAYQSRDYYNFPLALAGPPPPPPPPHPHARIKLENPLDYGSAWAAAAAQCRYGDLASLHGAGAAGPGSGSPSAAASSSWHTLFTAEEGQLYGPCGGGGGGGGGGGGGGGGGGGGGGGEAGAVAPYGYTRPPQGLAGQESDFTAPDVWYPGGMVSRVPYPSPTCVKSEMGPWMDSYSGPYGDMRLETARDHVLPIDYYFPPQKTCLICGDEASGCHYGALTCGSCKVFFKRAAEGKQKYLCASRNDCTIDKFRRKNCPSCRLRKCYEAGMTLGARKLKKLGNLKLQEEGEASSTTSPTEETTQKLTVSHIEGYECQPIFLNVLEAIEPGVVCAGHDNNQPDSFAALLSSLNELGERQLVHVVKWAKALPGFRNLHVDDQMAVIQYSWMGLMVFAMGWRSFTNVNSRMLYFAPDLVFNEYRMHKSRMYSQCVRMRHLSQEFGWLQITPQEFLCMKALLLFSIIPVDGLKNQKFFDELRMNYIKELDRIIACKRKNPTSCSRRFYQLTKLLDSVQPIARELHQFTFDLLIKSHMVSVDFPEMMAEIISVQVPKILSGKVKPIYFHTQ

Assay [19] in a line: qHTS assay to identify small molecule antagonists of the sonic hedgehog signaling (Shh) pathway - cell viability counter screen (AID 1259367). Further: nearly all actives have a fitted effect of over 55% in size. The method in brief: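 After a 4 hr settling period, 3T3 Gli1-Luc cells were treated with DMSO-dissolved chemicals and conditioned medium, kept 24 hr at 37C in 5% CO2, and assayed for viability by CellTiter-Fluor fluorescence following 1 hr reagent incubation.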

Assay [20] can be described thus: qHTS assay to identify small molecule phospholipidosis (PLD) inducers (AID 1259344; active means well fitted curve in the direction sought with a large enough effect; an effect the other way counts as inactive or inconclusive). The essentials: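 HepG2 cells grown on collagen I take up LipidTOX Red while exposed to compound for 24 h; after fixation they are imaged at 20x and pit metrics are extracted.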

The structures appear in SMILES notation. Unmarked numbers belong to inactive results. Results filed as inconclusive are left out. Activity calls are given as the source filed them. Unless noted, the call rests on the fitted dose curve; in most records, active means well fitted curve in the direction sought with a large enough effect in the repeat runs; inconclusive means weak or mixed curves; inactive means no such curve, though single readings can be large; an effect the other way counts as inactive or inconclusive.

`CC(C)N=C=NC(C)C`: the Potency result in [1], in assay [2], in assay [3], in [4], in assay [5] and in assay [6] was “inactive” each time. The Potency entry in assay [7], in assay [8], in [9], in assay [10], in assay [11] and in assay [12] was “inactive” each time. In addition, the Potency entry in [13], in [14], in assay [15], in [16] and in [17] was “inactive” throughout.
`Cc1oc(=O)oc1COC(=O)[C@@H]1N2C(=O)[C@@H](NC(=O)[C@H](N)c3ccccc3)[C@H]2SC1(C)C`: the Potency result in [1], in assay [2], in assay [3], in [4], in [5] and in [6] was “inactive” throughout. Moreover, the Potency entry in assay [7], in assay [8], in assay [9], in assay [10], in assay [11] and in [12] was “inactive” in each case. Further, the Potency entry in assay [13], in [18], in assay [14], in assay [15], in [16] and in assay [17] was “inactive” in each case.
As to `CCOC(=O)Oc1ccc(CCNC(=O)[C@H](CCSC)NC(C)=O)cc1OC(=O)OCC`, the Potency result in [1], in assay [2], in assay [3], in [4], in assay [5] and in assay [6] was “inactive” in each case. The Potency entry in [7], in [8], in assay [9], in assay [10], in [11] and in assay [12] was “inactive” throughout. For the same molecule, the Potency result in assay [13], in assay [18], in [16], in assay [17] and in [19] was “inactive” each time.
As to `Oc1cccc2[nH]ccc12`, the Potency entry in [1], in assay [2], in assay [3], in assay [4], in assay [5] and in assay [6] was “inactive” each time. Further, the Potency result in [7], in assay [8], in assay [9], in assay [10], in [11] and in assay [12] was “inactive” throughout. Further, the Potency result in assay [13], in assay [18], in assay [14], in assay [15], in [16] and in assay [17] was “inactive” each time.
Regarding `O=P(O)(O)Oc1ccccc1`, the Potency entry in [1], in [2], in [3], in assay [4], in assay [5] and in assay [6] was “inactive” each time. In addition, the Potency result in assay [7], in assay [8], in assay [9], in [10], in [11] and in assay [12] was “inactive” in each case. Moreover, the Potency entry in assay [13], in [14], in assay [15], in assay [16], in assay [17] and in assay [19] was “inactive” throughout.
As to `C=CC(=O)O`, the Potency entry in assay [1], in [2], in [3], in [4], in assay [5] and in assay [6] was “inactive” in each case. Moreover, the Potency result in assay [7], in assay [8], in [9], in [10], in [11] and in assay [12] was “inactive” in each case. Moreover, the Potency result in [13], in assay [14], in [20], in [17] and in assay [19] was “inactive” each time.
As for `CCOC(=O)c1ccc(NC(=O)CN2CCCCC2)cc1`, the Potency entry in assay [1], in assay [2], in assay [3], in assay [4], in [5] and in assay [6] was “inactive” each time. Moreover, the Potency result in assay [7], in assay [8], in assay [9], in assay [10], in assay [11] and in assay [12] was “inactive” each time. Also, the Potency result in [13], in [18], in assay [20], in [15], in assay [16] and in assay [17] was “inactive” in each case. For the same molecule, the Potency entry in [19] was “inactive”.
`CC(C)Cc1ccc(CC(=O)O)cc1`: the Potency result in assay [1], in assay [6], in [7], in [8], in [10] and in assay [12] was “inactive” throughout. For the same molecule, the Potency entry in [13], in assay [20], in [15], in [17] and in [19] was “inactive” in each case. Besides, the Potency is 10.7 µM (active) in assay [2]; 19 µM (active) in assay [3]; 19 µM (active) in assay [4]; 9.52 µM (active) in assay [5]; 9.52 µM (active) in assay [9]; 21.3 µM (active) in [11].

Values taken from PubChem BioAssay (Tox21).
